The values below come from PubChem BioAssay (NCI).

Compounds without any hit were thinned out: in the full panel of roughly 83,000, 20% have a hit.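 Results are percent growth after 48 hours of single-concentration exposure. 100 means growth as in untreated cells, lower positive values show inhibition; negative values down to -100 show cell death.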 Values without a mark were called inactive. Active and inactive are the calls of the source. How the source made its calls: active means growth percent below 10; inactive means the rest.

The subject of the assay is MDA-MB-468 breast. Put plainly: NCI-60 one-dose screen, 48 h (100 = growth as untreated, 0 = no growth, -100 = all killed). Particulars: 10 µM unless noted.
For `COc1cc(OC)cc(C2C(C#N)=C(N)Oc3c2ccc2ccc(O)cc32)c1` (centres undefined), the growth was -16.6% (active).

With `COc1cc(-c2cc3ncccc3c3nc(OCCN(C)C)c4cccnc4c23)cc(OC)c1OC`, the growth was -6.09% (active).

As for `ClC1=C2NC=NC2n2c(nnc2-c2ccc(Cl)cc2)N1` (centres undefined), the growth was 91.6%.

Consider `O=c1nc(-c2ccccc2)c2cc(-c3ccc(C(F)(F)F)nc3)ccc2[nH]1`, for which the growth was 104%.
